Data: PubChem BioAssay AID1159580 (chemical genetic matrix, 2015)
“And” between values parts separate entries of the source, which are not always exact repeats. Equal entries are not always repeated. The whole screen tested about 5,500 compounds, of which about 2,000 (36%) were called active. Inconclusive results (about 18%) are left out. Cut-off read from the data, not from the text of the source: active = normalized growth mostly below about 0.91 (no sharp cut-off); inconclusive = no clear call, values can overlap the other calls; inactive = mostly above about 0.92. The list shows a part of the results.

Experiment: chemical genetic growth profiling, strain panel (AID 1159580);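 note: tested at 20 µM; growth read once vehicle control cultures reached saturation at 30 °C; 1 = growth at the plate median or of vehicle wells; lower values mean less growth of the strain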
Conditions: S. cerevisiae deletion strains, growth OD

Measured: normalized growth

CC(=O)OCC[C@H](C)CCC=C(C)C
inactive: locus YAL013W, strain DEP1, hits give low values 1 | locus YAL021C, strain ccr4, hits give low values 0.993 | locus YAL026C, strain drs2, hits give low values 0.993 | locus YAL030W, strain snc1, hits give low values 0.989 | locus YBL061C, strain skt5, hits give low values 0.992 | locus YBR009C, strain hhf1, hits give low values 1.06 | locus YBR021W, strain FUR4, hits give low values 0.991 | locus YBR023C, strain chs3, hits give low values 0.995 | locus YBR171W, strain sec66, hits give low values 0.983 | locus YBR229C, strain ROT2, hits give low values 1.01 | locus YBR231C, strain swc5, hits give low values 0.986 | locus YBR279W, strain paf1, hits give low values 0.997 | locus YCL011C, strain gbp2, hits give low values 1.01 | locus YCL016C, strain dcc1, hits give low values 0.994 | locus YCL029C, strain bik1, hits give low values 1.03 | locus YCL061C, strain MRC1, hits give low values 1 | locus YCL069W, strain vba3, hits give low values 0.989 | locus YCR088W, strain abp1, hits give low values 0.989 | locus YDL005C, strain med2, hits give low values 0.978 | locus YDL035C, strain GPR1, hits give low values 1.02 | locus YDL040C, strain nat1, hits give low values 0.993 | locus YDL074C, strain BRE1, hits give low values 1.05 | locus YDL101C, strain DUN1, hits give low values 1.01 | locus YDL185W, strain tfp1, hits give low values 1.02 | locus YDL192W, strain arf1, hits give low values 1.04 | locus YDR001C, strain nth1, hits give low values 0.998 | locus YDR069C, strain doa4, hits give low values 0.991 | locus YDR101C, strain arx1, hits give low values 1.03 | locus YDR137W, strain rgp1, hits give low values 0.974 | locus YDR150W, strain NUM1, hits give low values 1.01 | locus YDR159W, strain sac3, hits give low values 1.02 | locus YDR162C, strain NBP2, hits give low values 1.01 | locus YDR195W, strain ref2 0.949 | locus YDR297W, strain sur2, hits give low values 1.01 | locus YDR318W, strain mcm21, hits give low values 1.02 | locus YDR334W, strain swr1, hits give low values 0.998 | locus YDR335W, strain msn5, hits give low values 0.992 | locus YDR388W, hits give low values 1.02 | locus YDR392W, strain spt3, hits give low values 0.966 | locus YDR502C, strain sam2, hits give low values 1.01 | locus YEL003W, strain gim4, hits give low values 1 | locus YEL037C, strain rad23, hits give low values 0.995 | locus YEL061C, strain CIN8 (second series), hits give low values 1.03 | locus YEL061C, strain CIN8, hits give low values 1.01 | locus YER015W, strain faa2, hits give low values 0.993 | locus YER016W, strain bim1, hits give low values 0.962 | locus YER110C, hits give low values 1.03 | locus YER111C, strain swi4, hits give low values 0.992 | locus YER155C, strain BEM2 (second series), hits give low values 0.973 | locus YER155C, strain BEM2, hits give low values 0.988 | locus YER167W, strain BCK2, hits give low values 1.01 | locus YFR010W, strain ubp6, hits give low values 1.01 | locus YGL078C, strain dbp3, hits give low values 1.01 | locus YGL086W, strain mad1, hits give low values 1.01 | locus YGL167C, strain pmr1, hits give low values 0.99 | locus YGL173C, strain kem1, hits give low values 0.986 | locus YGL227W, strain vid30, hits give low values 0.987 | locus YGL240W, strain doc1, hits give low values 0.978 | locus YGL248W, strain PDE1, hits give low values 1.02 | locus YGL253W, strain hxk2, hits give low values 0.997 | locus YGR135W, strain pre9, hits give low values 1.06 | locus YGR252W, strain gcn5, hits give low values 1.06 | locus YHR013C, strain ard1, hits give low values 0.967 | locus YHR027C, strain rpn1, hits give low values 0.99 | locus YHR030C, strain SLT2, hits give low values 1 and 1.01 | locus YHR079C, strain IRE1 (second series), hits give low values 1.02 | locus YHR079C, strain IRE1, hits give low values 1.01 | locus YHR094C, strain hxt1, hits give low values 1.02 | locus YHR129C, strain ARP1, hits give low values 0.999 | locus YHR142W, strain chs7, hits give low values 0.988 | locus YHR200W, strain rpn10, hits give low values 1.03 | locus YIL066C, strain RNR3, hits give low values 1.01 | locus YIL073C, strain SPO22, hits give low values 1.1 | locus YIL125W, strain kgd1, hits give low values 1.01 | locus YIR030C, strain dcg1, hits give low values 1.02 | locus YJL092W, strain hpr5, hits give low values 0.999 | locus YJL095W, strain BCK1 (second series), hits give low values 0.99 | locus YJL095W, strain BCK1, hits give low values 1.02 | locus YJL115W, strain asf1, hits give low values 0.991 | locus YJL129C, strain trk1, hits give low values 0.968 | locus YJL134W, strain LCB3, hits give low values 1.01 | locus YJL154C, strain vps35, hits give low values 0.981 | locus YJL164C, strain tpk1, hits give low values 1.02 | locus YJL166W, strain qcr8, hits give low values 0.96 | locus YJL168C, strain set2, hits give low values 1.02 | locus YJL187C, strain SWE1 (second series), hits give low values 1.02 | locus YJL187C, strain SWE1, hits give low values 0.982
